Several values for one entry are separate records, joined by “and”; a condition that tells them apart may be missing. Equal entries are not always repeated. Records with an inconclusive call do not appear. A structure can be active in one record and inactive in another. Activity calls are given as the source filed them. The calls were made as follows, unless noted: active = hit-call score of the fitted dose curve at least 0.9, where 1 is the maximum; inactive = score below 0.9.
Key:
[1] = IUF_NPC2c_oligodendrocyte_migration_120hr: Leibniz Research Institute for Environmental Medicine (IUF) 120-hour Neural Progenitor Cell Migration Assay for Oligodendrocyte Migration (NPC2c) (AID 2284297);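 also: O4-positive oligodendrocyte migration distance divided by radial glia migration distance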
Summary of the method: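 Primary hNPC spheres migrating on extracellular matrix, exposed five days to a 7-point dilution series with solvent control. Oligodendrocyte migration was scored by high-content imaging of O4 immunostaining and expressed relative to radial glia distance.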

[2] = IUF_NPC2a_radial_glia_migration_72hr: Leibniz Research Institute for Environmental Medicine (IUF) 72-hour Neural Progenitor Cell Migration Assay for Radial Glia Migration (NPC2a) (AID 2284299)
Summary of the method: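 Human fetal neural progenitor spheres (0.3 mm) plated on poly-D-lysine/laminin in N2 differentiation medium and exposed from day 0 at 7 concentrations; radial glia migration distance from sphere edge measured at 72 h on brightfield images, mean of four directions, vs DMSO.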

[3] = IUF_NPC3_neuronal_differentiation_120hr: Leibniz Research Institute for Environmental Medicine (IUF) 120-hour Neuronal Differentiation Assay (NPC3) (AID 2284301)
Summary of the method: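 Primary human fetal neural progenitor spheres (GW 16-19, 0.3 mm) plated on poly-D-lysine/laminin in N2 medium, exposed from day 0 for 120 h with half-medium refresh at day 3. TUBB3+ cells as percent of Hoechst nuclei in migration area; DMSO baseline.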

[4] = IUF_NPC4_neurite_length_120hr: Leibniz Research Institute for Environmental Medicine (IUF) 120-hour Neuronal Morphology Assay for Neurite Length (NPC4) (AID 2284302)
Summary of the method: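 Human fetal cortex (GW 16-19) neural progenitor spheres, 0.3 mm, were plated on poly-D-lysine/laminin in N2 differentiation medium and exposed from day 0 for 120 h, half-feeding at day 3. Mean TUBB3+ neurite length (µm) came from skeletonized images, relative to DMSO.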

[5] = IUF_NPC5_oligodendrocyte_differentiation_120hr: Leibniz Research Institute for Environmental Medicine (IUF) 120-hour Oligodendrocyte Differentiation Assay (NPC5) (AID 2284304; active = hit-call score of the fitted dose curve at least 0.9, where 1 is the maximum;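 also: primary human fetal neural progenitor spheres plated to migrate and differentiate; share of O4-positive cells among Hoechst nuclei found by CNN image analysis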)
Summary of the method: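 Human primary NPC neurospheres migrating and differentiating on laminin for 120 h under continuous compound exposure (serial dilution, solvent control). Endpoint: percent O4+ oligodendrocytes among Hoechst nuclei, detected by CNN image analysis, with DMSO as negative control.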

[6] = IUF_NPC4_neurite_area_120hr: Leibniz Research Institute for Environmental Medicine (IUF) 120-hour Neuronal Morphology Assay for Neurite Area (NPC4) (AID 2284305; active = hit-call score of the fitted dose curve at least 0.9, where 1 is the maximum)
Summary of the method: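 Human fetal cortex-derived neural progenitor spheres (0.3 mm, GW 16-19) plated on poly-D-lysine/laminin in N2 differentiation medium and exposed from day 0 for 120 h across 7 concentrations plus solvent control. Neurite area is mean pixel area per TUBB3-positive neuron via skeletonization, analysed relative to DMSO.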

[7] = IUF_NPC2-5_cytotoxicity_72hr: Cytotoxicity Assessment at 72 hours in the Leibniz Research Institute for Environmental Medicine (IUF) Neural Progenitor Cell Migration and Differentiation Assay for Cytotoxicity (NPC2-5) (AID 2284306; active = hit-call score of the fitted dose curve at least 0.9, where 1 is the maximum;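 also: LDH release into supernatant measured by resorufin fluorescence marking membrane damage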)
Summary of the method: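 Human fetal (GW 16-19) neural progenitor spheres, 0.3 mm, plated on poly-D-lysine/laminin in N2 differentiation medium and exposed from day 0 to 7 concentrations plus solvent control (DMSO ≤0.1%). LDH-dependent resazurin-to-resorufin fluorescence in supernatant at 72 h.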

[8] = IUF_NPC2-5_cytotoxicity_120hr: Cytotoxicity Assessment at 120 hours in the Leibniz Research Institute for Environmental Medicine (IUF) Neural Progenitor Cell Migration and Differentiation Assay (NPC2-5) (AID 2284307; active = hit-call score of the fitted dose curve at least 0.9, where 1 is the maximum;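 as to AC50: LDH released into supernatant as membrane damage marker via resorufin fluorescence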)
Summary of the method: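 Fluorescence (RFU) from LDH-driven resazurin reduction in medium supernatants measured loss of membrane integrity after 120 h of compound exposure of differentiating primary human neural progenitor spheres on an extracellular matrix.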

[9] = IUF_NPC2-5_cell_number_120hr: Cell Number Assessment at 120 hours in the Leibniz Research Institute for Environmental Medicine (IUF) Neural Progenitor Cell Migration and Differentiation Assay (NPC2-5) (AID 2284308);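 also: count of Hoechst-stained nuclei in migration zone around plated human neural progenitor spheres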
Summary of the method: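 Cell number is taken as all Hoechst-positive nuclei detected in the area into which cells migrate out of the sphere, scored at 120 h and referenced to DMSO solvent control, which was kept at no more than 0.1%.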

[10] = read-out: Intercellular Adhesion Molecule 1 (ICAM1), ICAM1 (gene 3383); experiment: BSK_hDFCGF_ICAM1: BioMAP Diversity Plus: hDFCGF Assay for Intercellular Adhesion Molecule 1 (ICAM1) Biomarker Activity (AID 2284287); settings: primary human foreskin fibroblasts
Summary of the method: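 Primary human foreskin fibroblasts (hDFCGF system) dosed with chemical; ICAM-1 quantified by ELISA at 24 h relative to DMSO. Parallel SRB total-protein staining to assess overt cytotoxicity.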

CD40, CD40 (gene 958) = experiment: BSK_IMphg_CD40: BioMAP Diversity Plus: IMphg Assay for CD40 Biomarker Activity (AID 2284288); settings: primary human endothelial cells with macrophages
Summary of the method: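 Venular endothelial cells co-cultured with macrophages (human primary), CD40 measured by ELISA 24 h after dosing. Positive-direction fit vs DMSO baseline; cytotoxicity tracked by SRB total-protein staining in parallel cultures.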

[11] = read-out: TIMP metallopeptidase inhibitor 2 (TIMP2), TIMP2 (gene 7077); experiment: BSK_hDFCGF_TIMP2: BioMAP Diversity Plus: hDFCGF Assay for TIMP metallopeptidase inhibitor 2 (TIMP2) Biomarker Activity (AID 2284289); settings: primary human foreskin fibroblasts
Summary of the method: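 Primary human foreskin fibroblasts in the hDFCGF system, dosed for 24 h; TIMP-2 level measured by ELISA, fitted in the positive direction against DMSO; cytotoxicity checked in parallel by sulforhodamine B total protein staining.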

[12] = read-out: Interleukin-1 alpha (IL1a), IL1A (gene 3552); experiment: BSK_IMphg_IL1a: BioMAP Diversity Plus: IMphg Assay for Interleukin-1 alpha (IL1a) Biomarker Activity (AID 2284290); settings: primary human endothelial cells with macrophages
Summary of the method: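 Human venular endothelial cells co-cultured with macrophages, IMphg system. IL-1α is measured by ELISA 24 h after dosing and fitted in the positive direction against DMSO. Cytotoxicity is assessed by SRB staining of parallel cultures.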

[13] = read-out: E-selectin (Homo sapiens) (UniProt P16581); experiment: BSK_IMphg_ESelectin: BioMAP Diversity Plus: IMphg Assay for Eselectin Biomarker Activity (AID 2284291); settings: primary human endothelial cells with macrophages
Summary of the method: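 Human venular endothelial cell–macrophage co-culture, E-selectin measured by ELISA 24 h after chemical dosing. Signal fitted in the positive direction against DMSO as negative control and baseline.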

[14] = BSK_IMphg_SRB: Viability Assessment in the BioMAP Diversity Plus: IMphg Assay (AID 2284292); settings: primary human endothelial cells with macrophages;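 also: measured one day after compound addition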
Summary of the method: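 Human venular endothelial cells with macrophages, 24 h after chemical dosing; total protein by 0.1% SRB staining after 10% TCA fixation, read at 560 nm. Positive-direction fitting versus DMSO baseline.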

[15] = read-out: Macrophage colony-stimulating factor (MCSF), CSF1 (gene 1435); experiment: BSK_IMphg_MCSF: BioMAP Diversity Plus: IMphg Assay for Macrophage colony-stimulating factor (MCSF) Biomarker Activity (AID 2284293); settings: primary human endothelial cells with macrophages
Summary of the method: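 Co-culture of human venular endothelial cells and macrophages, 24 hours of chemical exposure. M-CSF quantified by ELISA, with parallel SRB total-protein staining for cytotoxicity; activity fitted relative to DMSO.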

[16] = read-out: Interleukin-10 (IL10), IL10 (gene 3586); experiment: BSK_IMphg_IL10: BioMAP Diversity Plus: IMphg Assay for Interleukin-10 (IL10) Biomarker Activity (AID 2284294); settings: primary human endothelial cells with macrophages
Summary of the method: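 Human venular endothelial cells cocultured with macrophages, dosed 24 h; IL-10 measured by ELISA, activity relative to DMSO. Cytotoxicity assessed in parallel cultures by sulforhodamine B total-protein staining.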

[17] = BSK_IMphg_SRB.Mphg: Macrophage Viability Assessment in the BioMAP Diversity Plus: IMphg Assay (AID 2284295); settings: primary human endothelial cells with macrophages
Summary of the method: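 Venular endothelial cells co-cultured with macrophages, read 24 h after dosing. Total protein measured by 0.1% SRB staining after 10% TCA fixation, absorbance at 560 nm. Fitted in positive direction against DMSO baseline.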

[18] = read-out: Thrombomodulin, THBD (gene 7056); experiment: BSK_LPS_Thrombomodulin: BioMAP Diversity Plus: LPS Assay for Thrombomodulin Biomarker Activity (AID 2284296); settings: primary human HUVEC with PBMC
Summary of the method: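 Human umbilical vein endothelial cells co-cultured with PBMC and stimulated with LPS; cell-surface thrombomodulin measured by ELISA 24 hours after compound. Gain or loss versus DMSO; cytotoxicity checked by SRB staining in parallel cultures.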

CD69, CD69 (gene 969) = experiment: BSK_LPS_CD69: BioMAP Diversity Plus: LPS Assay for CD69 Biomarker Activity (AID 2284303); settings: primary human HUVEC with PBMC
Summary of the method: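 Human umbilical vein endothelial cells co-cultured with PBMC under LPS stimulation, chemical exposure 24 h; cell-surface CD69 measured by ELISA and fitted in the positive direction versus DMSO.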

Measured: AC50

Sequence of E-selectin (Homo sapiens) (P16581 whole entry, looked up): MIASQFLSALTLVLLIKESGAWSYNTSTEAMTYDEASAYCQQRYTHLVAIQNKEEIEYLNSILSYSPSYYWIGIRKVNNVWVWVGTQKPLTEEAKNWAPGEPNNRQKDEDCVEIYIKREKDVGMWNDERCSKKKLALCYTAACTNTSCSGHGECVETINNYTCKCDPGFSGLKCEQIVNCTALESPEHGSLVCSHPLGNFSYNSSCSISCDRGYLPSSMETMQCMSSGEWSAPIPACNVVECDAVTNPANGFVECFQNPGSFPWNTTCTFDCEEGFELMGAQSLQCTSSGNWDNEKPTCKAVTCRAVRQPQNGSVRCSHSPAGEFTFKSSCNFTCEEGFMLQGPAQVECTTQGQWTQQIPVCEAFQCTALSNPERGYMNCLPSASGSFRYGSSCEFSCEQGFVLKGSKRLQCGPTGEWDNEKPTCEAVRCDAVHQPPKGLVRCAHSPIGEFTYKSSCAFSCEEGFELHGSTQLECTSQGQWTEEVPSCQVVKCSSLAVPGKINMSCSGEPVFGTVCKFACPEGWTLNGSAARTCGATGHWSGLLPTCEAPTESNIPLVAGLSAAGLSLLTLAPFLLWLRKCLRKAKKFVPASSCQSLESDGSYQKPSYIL

O=[N+]([O-])/N=C1\NCCN1Cc1ccc(Cl)nc1
inactive: [1] | [2] | [3] | [4] | [5] | [6] | [7] | [8] | [9]

CCC(C)(C)C(=O)OC1=C(c2ccc(Cl)cc2Cl)C(=O)OC12CCCCC2
inactive: [1] | [2] | [3] | [4] | [6] | [7] | [8] | [9]

COP(=S)(OC)Oc1ccc([N+](=O)[O-])cc1
inactive: [1] | [2] | [3] | [4] | [5] | [6] | [7] | [8] | [9]

CC[C@H](C)[C@H]1O[C@]2(C=C[C@@H]1C)C[C@@H]1C[C@@H](C/C=C(\C)[C@@H](O[C@H]3C[C@H](OC)[C@@H](O[C@H]4C[C@H](OC)[C@@H](O)[C@H](C)O4)[C@H](C)O3)[C@@H](C)/C=C/C=C3\CO[C@@H]4[C@H](O)C(C)=C[C@@H](C(=O)O1)[C@]34O)O2 (tested in a mixture with another compound)
inactive: [1] | [6]
active: [2] 7.19 µM | [4] 7.61 µM | [5] 0.444 µM | [7] 7.55 µM | [8] 6.89 µM | [9] 7.63 µM

O=S(=O)(O)C(F)(F)C(F)(F)C(F)(F)C(F)(F)C(F)(F)C(F)(F)C(F)(F)C(F)(F)F
inactive: [10] | CD40, CD40 (gene 958) | [11] | [12] | [14] | [15] | [17] | [18] | [1] | [2] | [3] | [4] | CD69, CD69 (gene 969) | [5] | [8] | [9]
active: [11] 30 µM and 8.71 µM | [13] 30 µM and 38.2 µM | [16] 45.3 µM [middle of 4 runs] | [2] 68.6 µM | [3] 2.09 µM | [4] 0.362 µM | [7] 79.3 µM | [8] 62.4 µM | [9] 73 µM

CNC(=O)CSP(=S)(OC)OC
inactive: [1] | [2] | [3] | [4] | [5] | [6] | [7] | [8] | [9]

COP(=O)(OC)OC=C(Cl)Cl
active: [1] 38.2 µM | [2] 59.7 µM | [4] 13.5 µM | [6] 13.3 µM | [8] 89 µM | [9] 15 µM
inactive: [7]

CC1(c2ccc(Oc3ccccc3)cc2)OC(=O)N(Nc2ccccc2)C1=O (stereo unspecified)
inactive: [1] | [2] | [3] | [4] | [6] | [7] | [8] | [9]
active: [5] 1.61 µM

O=S1OCC2C(CO1)C1(Cl)C(Cl)=C(Cl)C2(Cl)C1(Cl)Cl (stereo unspecified)
inactive: [1] | [2] | [3] | [4] | [6] | [7] | [8] | [9]
active: [5] 2.92 µM

O=C(O)COc1ccc(Cl)cc1Cl
inactive: [1] | [2] | [3] | [4] | [7] | [8] | [9]

CC1(C)C(C=C(Cl)Cl)C1C(=O)OC(C#N)c1ccc(F)c(Oc2ccccc2)c1 (stereo unspecified)
inactive: [1] | [2] | [3] | [4] | [6] | [7] | [8] | [9]
active: [5] 0.227 µM

O=C(O)C(F)(F)C(F)(F)C(F)(F)C(F)(F)C(F)(F)C(F)(F)C(F)(F)F
inactive: [10] | CD40, CD40 (gene 958) | [11] | [12] | [13] | [14] | [15] | [16] | [17] | [18] | [1] | [2] | [3] | [4] | CD69, CD69 (gene 969) | [5] | [6] | [7] | [8] | [9]
active: [16] 30 µM | [18] 0.609 µM | CD69, CD69 (gene 969) 220 nM and 30 µM

CC(C)N(C(=O)COc1nnc(C(F)(F)F)s1)c1ccc(F)cc1
active: [8] 0.0343 µM
inactive: [1] | [2] | [3] | [4] | [5] | [6] | [7] | [9]

— PubChem BioAssay (EPA / NIEHS)
